PubChem BioAssay (EPA / NIEHS)
Records with an inconclusive call do not appear. Activity calls are given as the source filed them. The calls were made as follows: active = hit-call score of the fitted dose curve at least 0.9, where 1 is the maximum; inconclusive = response in the unintended direction; inactive = score below 0.9.

test: CCTE_Deisenroth_AIME_384WELL_CTox_Inactive: Cytotoxicity Assessment (CTOX) in CCTE's 384-well Estrogen Receptor Transactivation Assay without AIME metabolic competence (metabolism negative), Deisenroth Lab (AID 2284039);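 also: cell viability via live-cell protease substrate cleaved to fluorescent probe; cells exposed 24 h to medium preincubated 2 h with alginate-water beads without S9; loss of fluorescence signal means loss of viability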
Procedure: CCTE_Deisenroth_AIME_384WELL (AIME metabolism assay) is a cell-based, single-readout assay that uses VM7Luc4E2, a human mammary gland/breast cell line, with measurements taken at 24 hour after chemical dosing in a 384-well plate.CCTE_Deisenroth_AIME_384WELL_CTox_Inactive is one of four assay components measured or calculated from the CCTE_Deisenroth_AIME_384WELL assay. It is designed to make measurements of a protease substrate, a type of viability indicator, as detected with substrate cleavage to a fluorescent probe in living cells.CCTE_Deisenroth_AIME_384WELL_CTox_Inactive is a component of the CCTE_Deisenroth_AIME_384WELL assay that measures the effect of retroftting the VM7Luc ERTA assay with the Alginate Immobolization of Metabolic Enzymes (AIME) metabolism method. AIME is optimized to impart phase I hepatic metabolism using phenobarbital/beta-naphthoflavone induced hepatic S9 from male Sprague Dawley rats. Parent chemicals are incubated for 2 hours in the AIME assay prior to transfer to the VM7Luc ERTA assay plate. […] This endpoint evaluates cytotoxicity in metabolism negative mode. Using a type of flourescent probe in VM7Luc cells, loss-of-signal activity can be used to understand loss of viability. This assay endpoint, CCTE_Deisenroth_AIME_384WELL_CTox_Inactive, was analyzed with bidirectional fitting in the ERTA assay.
The AIME procedure consists of a preparative "pre-stamping" step using a barium chloride/poly-L-lysine (PLL) solution followed by "stamping" the lid in alginate-hepatic S9 (metabolism positive) or alginate-water (metabolism negative) to form microspheres. Once stamping is completed, the AIME lids are placed in duplicate microplates (metabolism positive or negative) containing chemical solutions and incubated for two hours to facilitate metabolic reactions. The conditioned medium, containing parent chemical or metabolites, is then transferred to the cell-based VM7Luc Estrogen Receptor Transactivation Assay (ERTA) for 24 hours. A typical experimental design tests a 10-point concentration series (0.002 - 200 uM) for 8 compounds (96-well format)1 or 32 compounds (384-well format)2 in single technical replicate. AIME assay controls include trans-stilbene (bioactivated control) and ethylparaben (bioinactivated control). ERTA assay plate controls include 17-beta estradiol (positive control) and DMSO (solvent control). Experiments typically comprise a minimum of four experimental replicates (n=4).

SMILES | outcome | AC50
C[C@@H](Oc1ccc(CNC(=O)c2cccnc2Oc2ccc3c(c2)OCO3)c(F)c1)C(=O)O | inactive | –
CCc1cccc(CC)c1N | – | 160 µM (active)
O=C1CN(N=Cc2ccc([N+](=O)[O-])o2)C(=O)N1 | – | 31.2 µM (active)
NC(=O)NN=Cc1ccc([N+](=O)[O-])o1 | – | 108 µM (active)
CCCc1ccccc1 | inactive | –
OCC(CO)(CO)CO | inactive | –
CCCCCOC(C)=O | inactive | –
CCc1ccc(O)c(C(C)(C)C)c1 | inactive | –
C=CCc1cc(S(=O)(=O)c2ccc(O)c(CC=C)c2)ccc1O | inactive | –
COc1cc2c(c(OC)c1OC)-c1ccc(OC)c(=O)cc1[C@@H](NC(C)=O)CC2 | – | 19.8 µM (active)
c1ccc2c(c1)-c1cccc3c1c-2cc1ccccc13 | – | 19.8 µM (active)
CCOC(N)=O | inactive | –
CCN(CC)C(=S)SSC(=S)N(CC)CC | inactive | –
CC(=O)c1ccccc1 | inactive | –
CCCCOC(=O)c1ccccc1 | inactive | –
COS(C)(=O)=O | inactive | –
CC(C)CC(C)O (centres undefined) | inactive | –
OCc1ccccc1 | inactive | –
OCCOCCOCCO | inactive | –
